Active and inactive are the calls of the source. A call without a number means that no potency is given here. Calls come from the whole dose curve; as a rule, active = well fitted activation curve with a large enough effect in the repeat runs; inconclusive = weak or mixed curves; inactive = flat fitted curve, though single readings scatter.

A short description of the assay: A CellTox Green Cytotoxicity Assay to monitor cytotoxicity in HepG2 cells - 0 hour (AID 1224882). Note: nearly all actives have a fitted effect of over 35% in size. The following applies: CellTox Green fluorescence; series mostly up to 76.8 µM. From the text:
National Center for Advancing Translational Sciences [NCATS]
NIH Chemical Genomics Center [NCGC]
U.S. Environmental Protection Agency [EPA]
National Institutes of Environmental Health Sciences [NIEHS]
National Toxicology Program [NTP]
Cell-based models are critical for drug discovery. Determining the natural cytotoxic effects resulting from test compounds is an essential research activity. A CellTox Green Cytotoxicity Assay to monitor cytotoxicity in real time of continues cell culture during 40 hours of the compound treatment was used to screen Tox21 10K library compounds in HepG2 cells. CellTox Green Cytotoxicity Assay is a nonlytic, homogeneous, biofluorescent method to measure cytotoxicity in cell culture after experimental manipulation. The assay system uses a proprietary asymmetric cyanine dye that is excluded from viable cells but preferentially stains the dead cell's DNA. […] Viable cells produce no appreciable increases in fluorescence. Therefore, the fluorescence signal produced by the binding interaction with dead cell DNA is proportional to cytotoxicity.
The mixture of HepG2 cell suspension and reagents were dispensed at 600cells/6 ul/well in 1536-well tissue culture treated black solid bottom plates using a Multidrop dispenser. After the assay plates were incubated at a 37 C/5% CO2 incubator for 5 hours, 23 nL of compounds dissolved in DMSO, positive and negative controls was transferred to the assay plate by a pintool work station. The plates were incubated at 37 C for 40 hours. The fluorescence intensity were measured at 0h, 8h, 16h, 24h, 32h and 40h time points using ViewLux plate reader during compound treatment.
For `O=C1OC(=O)c2c(Br)c(Br)c(Br)c(Br)c21`, the Potency entry is “inactive”.

Regarding `Nc1ccc(N=Nc2ccc(N)cc2)cc1`, the Potency result was “inactive”.

As for `CC(C)N=C=NC(C)C`, the Potency entry is “inactive”.

Consider `O=C(O)CCCc1c[nH]c2ccccc12`, for which the Potency entry is “inactive”.

With `COc1ccc(C)cc1`, the Potency result was “inactive”.

In the case of `CC(=O)Oc1cccc(O)c1`, the Potency result is “inactive”.

On to `SCCc1cnccn1`, for which the Potency entry is “inactive”.

For the compound `CC1CCCO1` (stereo not given), the Potency entry was “inactive”.

With `Cc1cc(CCC(=O)OCCOCCOCCOC(=O)CCc2cc(C)c(O)c(C(C)(C)C)c2)cc(C(C)(C)C)c1O`, the Potency entry is “inactive”.

`O=[N+]([O-])C1(Br)COCOC1`: the Potency entry was “inactive”.

As to `CCCCCCCCCCCCCCN(C)C`, the cytotoxicity is -1.15% [at 15.8 µM] (inactive).

In the case of `c1ccc2sc(SSc3nc4ccccc4s3)nc2c1`, the cytotoxicity is 0.139% [at 15.8 µM] (inactive).

For `CCOC(=O)Oc1ccc(CCNC(=O)[C@H](CCSC)NC(C)=O)cc1OC(=O)OCC`, the Potency entry was “inactive”.

As for `CC[C@H]1OC(=O)[C@H](C)[C@@H](O[C@H]2C[C@@](C)(OC)[C@@H](O)[C@H](C)O2)[C@H](C)[C@@H](O[C@@H]2O[C@H](C)C[C@H](N(C)C)[C@H]2O)[C@](C)(O)C[C@@H](C)C(=O)[C@H](C)[C@@H](O)[C@]1(C)O`, the Potency entry was “inactive”.

`CC[C@@H](CO)NCCN[C@@H](CC)CO`: the Potency result was “inactive”.

Regarding `O=[N+]([O-])c1ccc2ncccc2c1`, the Potency result is “inactive”.

As to `CCN(CC)C(=O)N1CCN(C)CC1`, the Potency result is “inactive”.

Turning to `O=C(O)CCC(=O)c1ccc(-c2ccccc2)cc1`, the Potency entry is “inactive”.

With `CC(C)OC(=O)c1ccccc1C(=O)OC(C)C`, the Potency entry was “inactive”.

For `CSSc1ccoc1C`, the Potency result was “inactive”.

`C=Cc1ccc(OC(C)=O)cc1`: the Potency entry was “inactive”.

Turning to `C=CC(=O)NC(C)C`, the Potency entry was “inactive”.

`O=CNNC=O`: the Potency result was “inactive”.

Regarding `CCN(CC)CC(=O)Nc1c(C)cccc1C(=O)OC`, the Potency entry is “inactive”.

With `CC(=O)c1ccc[nH]1`, the Potency result was “inactive”.

Consider `COc1cc(NCc2ccc3nc(N)nc(N)c3c2C)cc(OC)c1OC`, for which the Potency result was “inactive”.

Regarding `CC(C)CC(O)CC(C)C`, the Potency result was “inactive”.

Regarding `Nc1ccc(F)cc1`, the Potency result was “inactive”.

Turning to `Cc1c[nH]c2ccccc12`, the Potency result was “inactive”.

Regarding `Cc1ccc(Cl)cc1N`, the Potency entry is “inactive”.

As for `CCCCCCCC/C=C/C(=O)O`, the Potency entry was “inactive”.

As to `CC1=C2[C@@H]([C@H](C)CC[C@H]2/C=C(\C)C(=O)O)[C@H](O)C1`, the Potency entry is “inactive”.

Take `COc1ccc(C(=O)NCc2ccc(OCCN(C)C)cc2)cc1OC`: the Potency result is “inactive”.

For `CC/C=C\C/C=C\C/C=C\CCCCCCCC(=O)OCC`, the Potency result was “inactive”.

Take `Oc1ccc2c(c1)Cc1ccccc1-2`: the Potency result was “inactive”.

Turning to `CCOc1ncc(F)c(=O)[nH]1`, the Potency result is “inactive”.

Take `CCCCCCC(CO)CCCC` (stereo not given): the Potency entry is “inactive”.

Regarding `COc1ccc(-c2cc(C(F)F)nn2-c2ccc(S(N)(=O)=O)cc2)cc1F`, the Potency entry is “inactive”.

`OCC(CO)n1cnc(-c2ccc(F)cc2)c1-c1ccnc(Oc2ccccc2)n1`: the Potency result was “inactive”.

Regarding `CCCCCCC(O)CCOC(C)=O` (stereo not given), the Potency entry is “inactive”.

Values taken from PubChem BioAssay (Tox21).
